The values that follow come from the supplement of paper PMC6411743.

Compound in the test: Nc1nc2c(ncn2[C@@H]2O[C@H](COP(=O)(O)OP(=O)(O)OP(=O)(O)O)[C@@H](O)[C@H]2O)c(=O)[nH]1 [guanosine triphosphate]
In words: NP40-soluble protein abundance relative to vehicle (solubility fold change) (ratio); higher = more soluble protein in presence of GTP. The method, boiled down:
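In three independent experiments, Jurkat crude lysate made by Dounce homogenisation was treated for 10 min at room temperature and then 3 min at 37 °C with eight concentrations ranging from 0.1 to 10 mM. It was then solubilised with 0.8% NP40 plus benzonase for 60 min at 4 °C and ultracentrifuged. The supernatant was TMT-labelled for LC-MS/MS, and each value is the fold change against the detergent-processed vehicle for the same replicate, using vsn-normalised intensities.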

± gives the standard deviation of the averaged measurements. Targets with the largest changes are over-represented here; the source holds about 5,400 in all.

UniProt Q9NR28, sequence (Q9NR28 whole entry): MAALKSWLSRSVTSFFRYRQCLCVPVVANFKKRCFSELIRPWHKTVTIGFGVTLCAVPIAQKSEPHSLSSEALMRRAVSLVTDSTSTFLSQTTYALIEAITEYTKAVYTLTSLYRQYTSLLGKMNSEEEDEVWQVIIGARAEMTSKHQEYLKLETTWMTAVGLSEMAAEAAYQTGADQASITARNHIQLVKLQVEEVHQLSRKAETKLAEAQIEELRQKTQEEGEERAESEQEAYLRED
UniProt Q9UKA9, sequence (Q9UKA9 whole entry): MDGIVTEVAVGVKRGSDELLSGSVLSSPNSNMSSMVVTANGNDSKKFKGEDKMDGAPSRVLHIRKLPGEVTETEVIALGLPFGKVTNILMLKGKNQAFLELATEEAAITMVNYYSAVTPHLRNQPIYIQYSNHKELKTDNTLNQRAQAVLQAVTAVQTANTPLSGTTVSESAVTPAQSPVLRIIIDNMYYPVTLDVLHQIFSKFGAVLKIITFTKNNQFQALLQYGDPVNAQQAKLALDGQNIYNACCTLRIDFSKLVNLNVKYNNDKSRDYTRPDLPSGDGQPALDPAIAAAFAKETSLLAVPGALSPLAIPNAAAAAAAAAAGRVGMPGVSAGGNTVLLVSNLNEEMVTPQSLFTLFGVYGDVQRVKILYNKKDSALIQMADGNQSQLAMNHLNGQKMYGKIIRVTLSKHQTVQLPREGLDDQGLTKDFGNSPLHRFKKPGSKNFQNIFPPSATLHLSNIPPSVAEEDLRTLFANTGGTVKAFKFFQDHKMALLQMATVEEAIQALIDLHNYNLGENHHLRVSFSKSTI
UniProt Q96CT7, sequence (Q96CT7 whole entry): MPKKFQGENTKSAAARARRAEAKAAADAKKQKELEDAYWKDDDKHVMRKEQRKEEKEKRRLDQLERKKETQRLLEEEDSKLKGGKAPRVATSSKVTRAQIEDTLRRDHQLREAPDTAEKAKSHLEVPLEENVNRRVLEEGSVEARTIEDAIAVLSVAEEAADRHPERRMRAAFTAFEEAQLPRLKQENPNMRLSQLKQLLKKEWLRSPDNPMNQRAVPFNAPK
UniProt Q9NRX1, sequence (Q9NRX1 whole entry): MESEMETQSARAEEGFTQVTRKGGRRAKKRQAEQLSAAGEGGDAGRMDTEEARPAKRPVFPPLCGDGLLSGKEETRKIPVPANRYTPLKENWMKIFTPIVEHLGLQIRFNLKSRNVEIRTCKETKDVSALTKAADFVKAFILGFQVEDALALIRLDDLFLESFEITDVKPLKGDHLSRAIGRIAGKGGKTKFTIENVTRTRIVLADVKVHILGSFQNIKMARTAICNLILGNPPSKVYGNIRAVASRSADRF
UniProt Q9BSF4, sequence (Q9BSF4 whole entry): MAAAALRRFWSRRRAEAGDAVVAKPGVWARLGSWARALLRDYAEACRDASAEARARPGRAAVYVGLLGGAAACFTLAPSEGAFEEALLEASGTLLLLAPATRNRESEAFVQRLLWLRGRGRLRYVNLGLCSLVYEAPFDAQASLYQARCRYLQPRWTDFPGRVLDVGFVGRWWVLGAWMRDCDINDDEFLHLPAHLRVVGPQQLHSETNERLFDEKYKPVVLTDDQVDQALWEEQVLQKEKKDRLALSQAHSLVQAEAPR
UniProt Q96BS2, sequence (Q96BS2 whole entry): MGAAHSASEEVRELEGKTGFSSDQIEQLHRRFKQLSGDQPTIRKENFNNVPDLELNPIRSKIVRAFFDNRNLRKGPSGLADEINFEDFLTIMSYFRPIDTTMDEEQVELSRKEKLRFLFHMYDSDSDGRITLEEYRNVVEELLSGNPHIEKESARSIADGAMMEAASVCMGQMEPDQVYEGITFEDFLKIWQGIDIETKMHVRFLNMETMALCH
UniProt Q96JM7, sequence (Q96JM7 whole entry): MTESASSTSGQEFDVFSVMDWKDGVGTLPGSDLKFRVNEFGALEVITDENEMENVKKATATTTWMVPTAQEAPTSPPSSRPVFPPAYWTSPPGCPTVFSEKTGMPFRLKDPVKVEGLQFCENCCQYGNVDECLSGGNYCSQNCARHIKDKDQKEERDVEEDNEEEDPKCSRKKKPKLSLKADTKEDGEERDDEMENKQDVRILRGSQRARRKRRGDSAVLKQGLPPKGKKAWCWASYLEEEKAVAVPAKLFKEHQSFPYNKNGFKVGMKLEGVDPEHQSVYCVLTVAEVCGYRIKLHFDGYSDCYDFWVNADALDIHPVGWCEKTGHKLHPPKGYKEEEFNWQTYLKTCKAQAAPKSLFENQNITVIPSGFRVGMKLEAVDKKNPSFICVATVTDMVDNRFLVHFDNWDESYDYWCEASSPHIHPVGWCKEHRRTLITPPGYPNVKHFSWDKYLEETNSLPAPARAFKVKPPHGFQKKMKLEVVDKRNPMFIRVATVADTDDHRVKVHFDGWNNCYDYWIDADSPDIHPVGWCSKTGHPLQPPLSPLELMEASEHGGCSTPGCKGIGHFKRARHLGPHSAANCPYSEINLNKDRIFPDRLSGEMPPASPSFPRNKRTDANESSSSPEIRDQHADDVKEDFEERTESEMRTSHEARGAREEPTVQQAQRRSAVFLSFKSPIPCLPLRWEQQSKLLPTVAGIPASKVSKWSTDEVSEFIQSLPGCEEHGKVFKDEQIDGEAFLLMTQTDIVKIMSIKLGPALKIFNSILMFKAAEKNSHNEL
UniProt Q96B97, sequence (Q96B97 whole entry): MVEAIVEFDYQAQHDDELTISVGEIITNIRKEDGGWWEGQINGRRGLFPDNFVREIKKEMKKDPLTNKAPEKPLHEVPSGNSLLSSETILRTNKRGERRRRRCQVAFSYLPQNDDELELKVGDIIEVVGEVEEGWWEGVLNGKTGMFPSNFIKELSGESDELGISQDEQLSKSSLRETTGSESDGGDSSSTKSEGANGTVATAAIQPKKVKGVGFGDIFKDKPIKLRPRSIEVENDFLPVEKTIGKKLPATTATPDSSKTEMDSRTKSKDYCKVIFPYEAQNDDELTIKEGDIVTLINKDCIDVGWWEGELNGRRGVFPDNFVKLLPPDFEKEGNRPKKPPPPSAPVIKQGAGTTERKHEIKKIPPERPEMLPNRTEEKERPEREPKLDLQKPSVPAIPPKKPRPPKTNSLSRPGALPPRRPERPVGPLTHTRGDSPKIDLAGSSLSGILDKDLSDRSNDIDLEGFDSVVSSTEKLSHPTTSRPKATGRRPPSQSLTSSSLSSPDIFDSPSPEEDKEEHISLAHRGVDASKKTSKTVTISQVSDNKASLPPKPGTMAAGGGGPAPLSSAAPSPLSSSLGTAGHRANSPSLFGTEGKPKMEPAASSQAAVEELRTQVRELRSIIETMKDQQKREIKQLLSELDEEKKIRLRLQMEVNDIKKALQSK
UniProt Q9NVK5, sequence (Q9NVK5 whole entry): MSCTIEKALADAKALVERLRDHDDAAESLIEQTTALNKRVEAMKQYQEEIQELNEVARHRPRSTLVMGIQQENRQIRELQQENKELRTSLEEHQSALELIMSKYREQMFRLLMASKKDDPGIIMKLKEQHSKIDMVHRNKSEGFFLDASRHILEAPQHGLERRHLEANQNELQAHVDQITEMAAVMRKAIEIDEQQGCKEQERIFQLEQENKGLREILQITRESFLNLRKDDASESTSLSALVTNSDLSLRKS
UniProt Q9Y508, sequence (Q9Y508 whole entry): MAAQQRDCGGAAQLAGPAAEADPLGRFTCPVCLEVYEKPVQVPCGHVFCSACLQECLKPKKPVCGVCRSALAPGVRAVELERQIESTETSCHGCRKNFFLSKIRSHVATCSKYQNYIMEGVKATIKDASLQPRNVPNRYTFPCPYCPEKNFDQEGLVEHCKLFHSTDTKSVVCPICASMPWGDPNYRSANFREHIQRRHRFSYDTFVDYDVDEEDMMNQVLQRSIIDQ

For UniProt Q9Y3D9|J3QLR8, the NP40-soluble protein abundance is, setting by setting: (concentration: 0.1mM) 1.01 ± 0.17; (concentration: 0.5mM) 1.01 ± 0.19; (concentration: 1mM) 1.61 ± 0.35; (concentration: 2mM) 1.69 ± 0.093; (concentration: 4mM) 1.771 ± 0.00083; (concentration: 6mM) 1.61 ± 0.061. The NP40-soluble protein abundance (concentration: 8mM) was found to be 1.49 ± 0.28 and the NP40-soluble protein abundance (concentration: 10mM) is 1.73 ± 0.19.

Regarding CCDC124 (UniProt Q96CT7), the NP40-soluble protein abundance reads like this: (concentration: 0.1mM) 1.01 ± 0.047; (concentration: 0.5mM) 0.984 ± 0.019; (concentration: 1mM) 1.12 ± 0.063; (concentration: 2mM) 1.17 ± 0.067; (concentration: 4mM) 1.41 ± 0.17; (concentration: 6mM) 1.57 ± 0.22. The NP40-soluble protein abundance is 1.61 ± 0.22 (concentration: 8mM) and 2.24 ± 0.18 (concentration: 10mM).

Turning to TESC (UniProt Q96BS2), the NP40-soluble protein abundance (concentration: 0.1mM) was 1.01 ± 0.035; the NP40-soluble protein abundance (concentration: 0.5mM) stood at 0.983 ± 0.071; the NP40-soluble protein abundance (concentration: 1mM) came out at 0.985 ± 0.095; the NP40-soluble protein abundance (concentration: 2mM) turned out to be 0.968 ± 0.16; the NP40-soluble protein abundance (concentration: 4mM) is 0.907 ± 0.074; the NP40-soluble protein abundance (concentration: 6mM) was determined as 0.932 ± 0.092. Moreover, the NP40-soluble protein abundance amounted to 0.926 ± 0.073 (concentration: 8mM) and 0.915 ± 0.09 (concentration: 10mM).

Regarding UniProt Q96B97|Q96B97-2, the NP40-soluble protein abundance (concentration: 0.1mM) came to 0.941 ± 0.12; the NP40-soluble protein abundance (concentration: 0.5mM) came out at 0.938 ± 0.1; the NP40-soluble protein abundance (concentration: 1mM) worked out at 0.962 ± 0.1; the NP40-soluble protein abundance (concentration: 2mM) came out at 0.943 ± 0.13; the NP40-soluble protein abundance (concentration: 4mM) is 0.949 ± 0.1; the NP40-soluble protein abundance (concentration: 6mM) was 0.935 ± 0.098. For the same target, the NP40-soluble protein abundance by setting is: (concentration: 8mM) 0.982 ± 0.11; (concentration: 10mM) 0.966 ± 0.12.

With UniProt Q9Y2X0-2|Q9Y2X0-3|Q9Y2X0, the NP40-soluble protein abundance (concentration: 0.1mM) came to 1.09 ± 0.2; the NP40-soluble protein abundance (concentration: 0.5mM) came to 1.07 ± 0.21; the NP40-soluble protein abundance (concentration: 1mM) came out at 1.04 ± 0.17; the NP40-soluble protein abundance (concentration: 2mM) turned out to be 1.16 ± 0.28; the NP40-soluble protein abundance (concentration: 4mM) came out at 1.08 ± 0.21; the NP40-soluble protein abundance (concentration: 6mM) was 1.11 ± 0.16. Further, the NP40-soluble protein abundance by setting is: (concentration: 8mM) 1.12 ± 0.18; (concentration: 10mM) 1.04 ± 0.19.

In the case of UniProt Q9NVK5|Q9NVK5-2, the NP40-soluble protein abundance is 0.987 ± 0.072 (concentration: 0.1mM); 0.945 ± 0.1 (concentration: 0.5mM); 1.16 ± 0.17 (concentration: 1mM); 1.11 ± 0.086 (concentration: 2mM); 1.13 ± 0.1 (concentration: 4mM); 1.19 ± 0.092 (concentration: 6mM). Moreover, the NP40-soluble protein abundance runs as follows: (concentration: 8mM) 1.28 ± 0.17; (concentration: 10mM) 1.27 ± 0.2.

UniProt Q96JM7|Q96JM7-2: the NP40-soluble protein abundance by setting is: (concentration: 0.1mM) 1.13 ± 0.15; (concentration: 0.5mM) 1.14 ± 0.016; (concentration: 1mM) 1.08 ± 0.16; (concentration: 2mM) 1.13 ± 0.078; (concentration: 4mM) 1.1 ± 0.2; (concentration: 6mM) 1.23 ± 0.031. For the same target, the NP40-soluble protein abundance amounted to 1.11 ± 0.056 (concentration: 8mM) and 1.15 ± 0.073 (concentration: 10mM).

Regarding UniProt Q96RW7|Q96RW7-2, the NP40-soluble protein abundance by setting is: (concentration: 0.1mM) 1.17 ± 0.29; (concentration: 0.5mM) 1.11 ± 0.23; (concentration: 1mM) 0.938 ± 0.16; (concentration: 2mM) 1.06 ± 0.37; (concentration: 4mM) 0.985 ± 0.2; (concentration: 6mM) 0.889 ± 0.19. Besides, the NP40-soluble protein abundance is, setting by setting: (concentration: 8mM) 0.892 ± 0.13; (concentration: 10mM) 0.924 ± 0.16.

On to UniProt Q9UKA9|Q9UKA9-4, for which the NP40-soluble protein abundance turned out to be 1.04 ± 0.021 (concentration: 0.1mM); 0.985 ± 0.025 (concentration: 0.5mM); 1.01 ± 0.014 (concentration: 1mM); 0.989 ± 0.045 (concentration: 2mM); 0.947 ± 0.051 (concentration: 4mM); 0.955 ± 0.036 (concentration: 6mM). Further, the NP40-soluble protein abundance was determined as 0.963 ± 0.029 (concentration: 8mM) and 0.906 ± 0.027 (concentration: 10mM).

With UniProt Q9NR28|Q9NR28-2, the NP40-soluble protein abundance (concentration: 0.1mM) was found to be 0.964 ± 0.011; the NP40-soluble protein abundance (concentration: 0.5mM) was 0.957 ± 0.055; the NP40-soluble protein abundance (concentration: 1mM) was found to be 0.972 ± 0.041; the NP40-soluble protein abundance (concentration: 2mM) stood at 0.963 ± 0.075; the NP40-soluble protein abundance (concentration: 4mM) amounted to 0.976 ± 0.059; the NP40-soluble protein abundance (concentration: 6mM) was 0.96 ± 0.068. The NP40-soluble protein abundance is, setting by setting: (concentration: 8mM) 0.94 ± 0.033; (concentration: 10mM) 1.01 ± 0.035.

As to UniProt Q9NVI7-2, the NP40-soluble protein abundance is, setting by setting: (concentration: 0.1mM) 1.07 ± 0.062; (concentration: 0.5mM) 1.16 ± 0.085; (concentration: 1mM) 1.34 ± 0.083; (concentration: 2mM) 1.56 ± 0.18; (concentration: 4mM) 1.79 ± 0.32; (concentration: 6mM) 1.9 ± 0.29. Besides, the NP40-soluble protein abundance reads like this: (concentration: 8mM) 2.04 ± 0.29; (concentration: 10mM) 2.11 ± 0.29.

For PNO1 (UniProt Q9NRX1), the NP40-soluble protein abundance runs as follows: (concentration: 0.1mM) 1.04 ± 0.082; (concentration: 0.5mM) 1.09 ± 0.17; (concentration: 1mM) 1.14 ± 0.19; (concentration: 2mM) 1.15 ± 0.28; (concentration: 4mM) 1.09 ± 0.27; (concentration: 6mM) 1.09 ± 0.3. Moreover, the NP40-soluble protein abundance runs as follows: (concentration: 8mM) 1.15 ± 0.28; (concentration: 10mM) 1.15 ± 0.32.

As for UniProt Q9BSF4, the NP40-soluble protein abundance (concentration: 0.1mM) is 1.16 ± 0.16; the NP40-soluble protein abundance (concentration: 0.5mM) turned out to be 1.09 ± 0.11; the NP40-soluble protein abundance (concentration: 1mM) is 1.12 ± 0.085; the NP40-soluble protein abundance (concentration: 2mM) was found to be 1.11 ± 0.027; the NP40-soluble protein abundance (concentration: 4mM) was found to be 1.18 ± 0.091; the NP40-soluble protein abundance (concentration: 6mM) turned out to be 1.17 ± 0.037. The NP40-soluble protein abundance runs as follows: (concentration: 8mM) 0.972 ± 0.071; (concentration: 10mM) 0.97875 ± 0.0002.

For RNF114 (UniProt Q9Y508), the NP40-soluble protein abundance by setting is: (concentration: 0.1mM) 0.95 ± 0.011; (concentration: 0.5mM) 0.967 ± 0.032; (concentration: 1mM) 0.924 ± 0.041; (concentration: 2mM) 0.91 ± 0.068; (concentration: 4mM) 0.895 ± 0.057; (concentration: 6mM) 0.897 ± 0.056. Moreover, the NP40-soluble protein abundance runs as follows: (concentration: 8mM) 0.876 ± 0.072; (concentration: 10mM) 0.888 ± 0.084.
